# The list is not random: actives were taken first. Their share in the collection is about 2.8%.
# PP1 counter = PP1-alpha phosphatase inhibitors, primary screen, counter-screen for PP5 inhibitor project, biochemical, fluorescence, OMFP substrate, single point. inhibition, % at 6.7 µM. purified PP1alpha. Serine/threonine-protein phosphatase PP1-alpha catalytic subunit (Homo sapiens), P62136. 0.9% of 320,000 active;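 active = inhibition above the mean inhibition of all tested compounds plus 3 SD, computed separately for each screening campaign, cut at about 15% in these data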
# Target sequence (P62136 whole entry, looked up): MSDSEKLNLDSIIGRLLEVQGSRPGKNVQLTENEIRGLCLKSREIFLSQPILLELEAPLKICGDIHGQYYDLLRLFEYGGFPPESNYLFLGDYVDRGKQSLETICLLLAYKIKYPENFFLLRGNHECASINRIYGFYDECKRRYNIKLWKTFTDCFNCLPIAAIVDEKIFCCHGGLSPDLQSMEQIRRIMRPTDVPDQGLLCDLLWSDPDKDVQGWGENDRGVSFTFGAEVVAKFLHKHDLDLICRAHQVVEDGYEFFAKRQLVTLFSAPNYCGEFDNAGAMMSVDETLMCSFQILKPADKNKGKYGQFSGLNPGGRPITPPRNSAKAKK
# IDE cell activ = human IDE activators in live cells, primary screen, fluorescence polarization, HEK cells, FAbeta-B substrate; activation, % at 5.96 µM; AID 493087, 2011; FAbeta-B cleavage; 0% vehicle, 100% cell-free pure enzyme wells; Insulin-degrading enzyme (Homo sapiens), P14735; 0.073% of 340,000 active;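 active = activation above the mean of all tested compounds plus 3 SD, set per screening campaign, cut at about 17% in these data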
# SKKanGAS inh = S. pyogenes SKKanGAS growth inhibitors in kanamycin, primary screen, streptokinase expression inhibitor project, SKKanGAS strain, BacTiter-Glo luminescence | AID 1662, 2009 | 1.3% of 300,000 active | 6 h | inhibition, % at 7.5 µM;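 active = mean replicate score, as percent of positive control median, at least 50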;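 note: strain carries kanamycin resistance gene driven by streptokinase promoter and grows in 40 µg/ml kanamycin; loss of luminescence reflects streptokinase promoter inhibition or plain growth inhibition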
# IDE cell inh = human IDE inhibitors in live cells, primary screen, fluorescence polarization, HEK cells, FAbetaB substrate | Insulin-degrading enzyme (Homo sapiens), P14735 | FAbetaB cleavage | inhibition, % at 5.59 µM | 0.41% of 320,000 active;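 active = percent inhibition above the average of all tested compounds plus 3 SD, set per screening campaign, cut at about 16% in these data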;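 note: IDE supplied by intact live HEK cells; FP after avidin binding of uncleaved biotin substrate so inhibition keeps polarization high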
# PP5 inh = PP5 phosphatase inhibitors, primary screen, biochemical, fluorescence; purified PP5c, OMFP substrate fluorescence; inhibition, % at 6.7 µM; 0.18% of 320,000 active; AID 1987, 2009;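 active = inhibition above the campaign's mean inhibition across all tested compounds plus 3 SD, cut at about 9.5% in these data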
# Exocytosis inh = LAMP-1 surface exposure blockers, TALL-104 cells – cell-based, flow cytometry, MLPCN library, primary screen. TALL-104 LAMP-1 surface exposure; cells stimulated with thapsigargin and PMA. inhibition, % at 10 µM. 0.66% of 360,000 active. AID 651702, 2012;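 active = inhibition above about 55%, limit read from the data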
# IDE cell inh cf = human IDE inhibitors in live cells, confirmation, fluorescence polarization, HEK cells, FAbetaB substrate; shares compounds with IDE cell inh; FAbetaB cleavage; inhibition, % at 5.59 µM; 51% of 1,200 active; AID 435028, 2010;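 active = mean inhibition across triplicate wells above the cutoff set by the earlier primary insulin-degrading enzyme screen, cut at about 16% in these data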
# HEK cytotox = cytotoxicity in HEK cells, cytotoxicity control for IDE inhibitor project, cell-based, luminescence. shares compounds with IDE cell inh. HEK293 cytotoxicity, ATP luminescence. inhibition, % at 5.59 µM. 28% of 1,200 active. AID 449730, 2010; in the data active = inhibition above about 22%
# A number is an active result; i = inactive; ? = inconclusive; nt = not tested or not shown.
SMILES,PP1 counter,IDE cell activ,SKKanGAS inh,IDE cell inh,PP5 inh,Exocytosis inh,IDE cell inh cf,HEK cytotox
O=C(OCCN1C(=O)c2cccc3c(N4CCOCC4)ccc(c23)C1=O)c1cccc(Cl)c1,i,nt,i,91,i,nt,81,38
CC(=O)N1c2ccc(S(=O)(=O)N3CCC(C(=O)N4CCN(c5ccc(Cl)cc5)CC4)CC3)cc2CC1C (stereo not given),i,i,i,20,i,i,i,38
CCCN1C(=O)/C(=C/C=C2\N(CC)c3ccccc3C2(C)C)SC1=S,i,i,i,16.1,i,i,114.3,i
CSc1nc(Oc2ccc(F)cc2)c2ccccc2n1,i,i,i,i,i,i,nt,nt
COc1cc(/C=C2/SC(=NCc3ccccc3)N(Cc3ccccc3)C2=O)ccc1O,i,i,85.2,37.5,i,i,56.8,i
COc1cccc(N2C(=O)C3CCCN3C2=S)c1 (stereo not given),i,i,i,i,i,i,nt,nt
COc1ccc(Oc2c(C(F)(F)F)oc3cc(OCC(=O)O)ccc3c2=O)cc1,i,i,i,i,i,i,nt,nt
O=C1C(Sc2ccccc2)=C[C@@]2(O)CC[C@@H](O)[C@]1(Sc1ccccc1)[C@H]2O,nt,nt,nt,nt,nt,i,nt,nt
CCOC(=O)CSc1cc(CSc2ccccc2)nc(-c2ccccc2)n1,i,i,i,i,i,i,nt,nt
Cc1noc(C)c1NC(=O)N(C)C[C@H]1OCCCC[C@@H](C)Oc2ccc(NS(=O)(=O)c3ccccc3)cc2C(=O)N([C@H](C)CO)C[C@@H]1C,nt,nt,nt,nt,nt,i,nt,nt
Cc1sc2nc(C)n(/N=C/c3ccccc3)c(=O)c2c1C,i,i,i,16.2,i,i,i,i
Cn1c(=O)c2sccc2n2c(CCCC(=O)NCc3ccco3)nnc12,i,i,i,i,i,i,nt,nt
CCCCn1c(SCC(=O)N2CCN(c3ccccc3)CC2)nc2ccsc2c1=O,i,i,i,21,i,i,i,i
Cc1cc(N/N=C/c2ccccc2)nc(NCc2ccccc2)n1,i,i,i,i,i,i,nt,nt
Cc1ccccc1C(=O)NNC(=S)NC(=O)c1ccc(Cl)cc1Cl,i,i,i,i,i,i,nt,nt
Cc1cccc(N2CCN(C(=O)C3CCC(CNS(=O)(=O)c4cccs4)CC3)CC2)c1C (stereo not given),i,i,i,21,i,i,i,52
COc1ccc(CN(CC(=O)NCc2ccccc2)C(=O)CCC(=O)Nc2ccccn2)cc1,i,i,i,i,i,i,nt,nt
O=C(Nc1nnc(SCc2ccc(F)cc2)s1)c1ccc2ncsc2c1,nt,i,i,nt,nt,i,nt,nt
COc1cccc(C(=O)NC2C(=O)N3C(C(=O)O)=C(COC(C)=O)CSC23)c1 (stereo not given),i,i,nt,i,i,i,nt,nt
COc1cc(OC)cc(C(=O)NCCCNC(=O)c2ccccn2)c1,i,i,i,i,i,i,nt,nt
COCCNc1nc(NCc2ccc(NC(C)=O)cc2)c2sc(-c3ccccc3)cc2n1,nt,nt,nt,nt,nt,i,nt,nt
CN(C)c1ccc(/C=N/NC(=O)CCc2nc3ccccc3[nH]2)cc1,i,i,i,i,i,i,nt,nt
CC(C)c1ccccc1-n1c(SCc2cc(=O)oc3ccc4ccccc4c23)nnc1-c1cccnc1,i,i,i,24,i,i,i,i
O=C(c1ccccc1)c1ccc(O)cc1O,i,i,i,19.0,i,i,39.7,i
CN(C)c1ccc(N=c2sc3ccccc3n2C)cc1,i,i,i,i,i,i,nt,nt
SMILES,PP1 counter,IDE cell activ,SKKanGAS inh,IDE cell inh,PP5 inh,Exocytosis inh,IDE cell inh cf,HEK cytotox
COc1cc2[nH]c3c(N4CCN(c5ccc(Cl)cc5)CC4)ncnc3c2cc1OC,i,i,i,51.7,i,i,27.2,37.9
COc1ccccc1-[n+]1c(C)cc(/C=C2\Sc3ccccc3N2C)cc1C,i,i,i,51.9,i,i,103.5,112.6
COc1cc(/C=C2/SC(=S)N(CC(=O)O)C2=O)ccc1OC(=O)c1ccco1,i,i,i,26,i,i,90,i
COc1cc(/C=N/Nc2nc3ccccc3[nH]2)cc(OC)c1O,i,i,i,18,i,i,i,24
COc1ccc(/C=N\NC(=O)/C(=C\Nc2nccc(C)n2)NC(=O)c2ccccc2)cc1,i,i,i,i,i,i,nt,nt
N#C/C(=C\c1ccc(O)cc1)c1nc2ccccc2o1,i,i,i,42.8,i,i,118.6,i
CCC(=O)N1CCN(c2nc3ccccc3s2)CC1,i,i,i,i,i,i,nt,nt
Cc1cc(C)n2nc(-c3ccccc3)c(-c3ccccc3)c2n1,i,i,i,i,i,i,nt,nt
O=C(COC(=O)c1cccnc1Cl)Nc1nc(-c2ccccc2)cs1,i,i,i,26.1,i,?,i,i
O=c1c(O)c(-c2cccs2)oc2ccc(Cl)cc12,i,24.0,66.4,70.0,i,i,25.9,i
COc1ccc(Cl)cc1N(CC(=O)NCCSCc1ccccc1)S(C)(=O)=O,i,i,i,i,i,i,nt,nt
O=C(Nc1ccccc1)N1CCN(c2nc3ccccc3s2)CC1,i,i,i,18.0,i,i,i,29.7
O=C(OCCc1cc2ccccc2c(=O)o1)c1cccc(Br)c1,i,i,nt,i,i,i,nt,nt
Fc1cccc(C[n+]2csc3ccccc32)c1,i,i,i,22,i,i,i,i
CN(CC(=O)Nc1ccccc1C(F)(F)F)C(=O)c1cccc(-n2cccc2)c1,i,i,i,i,i,i,nt,nt
Cc1ccc2oc(-c3ccc(NC(=O)c4ccncc4)cc3O)nc2c1,i,i,i,i,i,i,nt,nt
CCc1sc(C(=O)Nc2cccc(-n3cnnn3)c2)cc1C,i,i,nt,32,i,i,19,i
O=C(/C=C/c1ccc(OCc2cccc(Cl)c2)cc1)N1CCOCC1,i,i,i,18.0,i,i,i,i
N=c1oc2ccc3ccccc3c2cc1-c1nnc2n1CCCCC2,i,i,nt,i,i,i,nt,nt
COC1=C/C(=C/c2c(N)n3nc(CC(=O)N4CCCC4)sc3nc2=O)C=CC1=O,i,i,i,24.4,i,i,126.5,i
Cc1cc(C)c(S(=O)(=O)Nc2cccc(-n3cnnn3)c2)c(C)c1,i,i,i,i,i,i,nt,nt

# Assay outcomes from PubChem.
